High-throughput results from PubChem BioAssay.
Rows were chosen to be rich in hits. Some 3.1% of all compounds tested hit in one or more screens of this group.
BRCT PPI green: inhibitors of human BRCA1 BRCT-phosphoprotein interaction (green fluorophore); P38398; BRCA1 BRCT-phosphopeptide binding, green fluorescence polarization; Potency, µM (series often up to 76.9 µM), inactives show at the highest dose activity change, negative = inhibition, hits mostly inhibitors; hit rate 0.05% among 75,000;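 also: potency is read from the fitted curve at half-maximal effect; plate controls were peptide without protein for full effect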
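Compounds were incubated for 12 min at room temperature with a complex of 100 nM fluorescein-tagged pBACH1 decapeptide and 250 nM His-tagged BRCT protein. Buffer was phosphate pH 7.3 with EDTA, DTT and Tween 20. Disruption of binding lowers the polarization signal.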
BRCT PPI red: BRCT-phosphoprotein interaction inhibition (red fluorophore) | P38398 | BRCT-phosphopeptide binding, red fluorescence polarization | Potency, µM (doses to about 76.9 µM), for inactives: at the top dose activity change, negative = inhibition, hits mostly inhibitors | hit rate 0.03% among 75,000 | AID 892; also: % is scaled to controls: 0 for no effect and ±100 for the full control effect
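Rhodamine-labelled pBACH1 10-mer (100 nM) bound to BRCT domain (100 nM) at pH 7.3; compounds incubated 12 min room temperature, polarization read. Free peptide defines full inhibition; unlabelled decapeptide titrated as control.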
15-hLO inh: blocks human 15-lipoxygenase activity; AID 887; hit rate 1.4% among 74,000; P16050; Potency, µM (doses to about 57.1 µM), for inactives: at the top dose activity change, negative = inhibition, hits mostly inhibitors; purified 15hLO-1, xylenol orange hydroperoxide absorbance; also: potency is read from the fitted curve at half-maximal effect; % is scaled to controls: 0 for no effect and ±100 for the full control effect; nearly all actives have a fitted effect of over 55% in size
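Readout: Fe(III)-xylenol orange absorbance, 573-to-405 nm ratio as reaction progress. Enzyme 40 nM purified human 15hLO-1, substrate 50 uM arachidonic acid, 6 min RT after 15 min compound preincubation; Hepes pH 7.5 buffer with Triton X-100.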
TsaE inh: YjeE (TsaE) inhibition, E. coli; hit rate 0.05% among 71,000; Potency, µM; purified YjeE enzyme, qHTS inhibition assay
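Purified YjeE (10 uM) with BODIPY Texas Red-labeled ADP probe (2 uM); compounds pin-transferred, 15 min at room temperature. Binding inhibition read as decreased fluorescence polarization; ADP titration as control.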
Pol III holo inh: DNA polymerase III holoenzyme inhibition; reconstituted DNA polymerase III holoenzyme replication, biochemical; Potency, µM (doses to about 57.1 µM), for the others: at the top dose activity change, negative = inhibition; hit rate 0.25% among 71,000; also: potency is read from the fitted curve at half-maximal effect; % is scaled to controls: 0 for no effect and ±100 for the full control effect
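Reconstituted *E. coli* holoenzyme (0.35 nM Pol III, 1 nM beta, 154 nM SSB, 2 nM primase) was preincubated with compound for 15 min at RT. Synthesis on 1.4 nM ssM13Gori ran 35 min, then was stopped with PicoGreen/EDTA and read as dsDNA fluorescence.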
Tau filament bind: binders of human tau filaments; Potency, µM (doses to about 57.1 µM), for inactives: top-dose activity change, negative = inhibition; P10636; recombinant tau filaments, thioflavin S fluorescence, 15 h; filaments grown with octadecylsulfate alongside compound; hit rate 2% among 71,000;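 also: potency is read from the fitted curve at half-maximal effect; % is scaled to controls: 0 for no effect and ±100 for the full control effect; actives lower thioflavin S fluorescence by blocking filaments or displacing dye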
Target sequence (P10636 whole entry, looked up): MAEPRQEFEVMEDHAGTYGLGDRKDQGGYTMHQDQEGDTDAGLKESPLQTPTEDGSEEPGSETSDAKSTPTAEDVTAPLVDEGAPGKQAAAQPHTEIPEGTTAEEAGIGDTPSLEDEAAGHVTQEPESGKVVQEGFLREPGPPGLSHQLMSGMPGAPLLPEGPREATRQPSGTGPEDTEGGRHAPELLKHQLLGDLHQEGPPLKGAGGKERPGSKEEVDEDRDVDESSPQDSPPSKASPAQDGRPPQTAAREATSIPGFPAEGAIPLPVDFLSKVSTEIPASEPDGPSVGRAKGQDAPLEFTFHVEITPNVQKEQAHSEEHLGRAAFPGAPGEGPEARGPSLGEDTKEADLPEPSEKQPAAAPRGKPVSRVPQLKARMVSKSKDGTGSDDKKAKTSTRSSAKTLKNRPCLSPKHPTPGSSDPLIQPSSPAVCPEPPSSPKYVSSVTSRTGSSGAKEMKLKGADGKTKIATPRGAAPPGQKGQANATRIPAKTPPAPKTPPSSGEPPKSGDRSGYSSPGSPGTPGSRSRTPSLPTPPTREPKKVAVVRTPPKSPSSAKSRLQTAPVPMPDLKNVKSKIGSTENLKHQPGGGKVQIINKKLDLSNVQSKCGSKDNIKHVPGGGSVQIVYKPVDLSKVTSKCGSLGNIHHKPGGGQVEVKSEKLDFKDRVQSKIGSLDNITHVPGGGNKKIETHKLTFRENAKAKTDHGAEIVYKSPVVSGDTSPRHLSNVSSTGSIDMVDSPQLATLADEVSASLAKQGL
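Tau 2 uM in ThS buffer dispensed; compound added; 60 uM ODS added (finals 1 uM tau, 30 uM ODS); 15 h 37 C; fluor ex450/em510.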
The depositor's hits bear a star; i = inactive; ? = inconclusive; / = no result shown; ! = not active in a repeat; [ ] = dose if it differs, or a comment. Calls follow the shape of the dose curve; as a rule, active = well fitted curve in the direction sought with a large enough effect; inconclusive = small, poorly fitted or top-dose-only effect, or another doubt; inactive = no such curve, though single readings can be large; an effect the other way counts as inactive or inconclusive.

SMILES | BRCT PPI green | BRCT PPI red | 15-hLO inh | TsaE inh | Pol III holo inh | Tau filament bind
Cc1cccc(NC(=O)Cn2nnc(-c3cccs3)n2)c1C | 0% | -3% | -9% | i | -3% | 13µM*
Cc1ccc(-n2nnnc2SCC(N)=O)c(C)c1 | 0% | -1% | 2% | i | -1% | 3%
Nc1nnc(SCc2ccc(F)cc2Cl)s1 | -2% | -2% | ? | i | -6% | 20µM*
O=C(CN1C(=O)CCC1=O)Nc1nc(-c2ccc(Cl)s2)cs1 | -1% | 0% | -7% | i | 2% | 0%
COC(=O)c1ccc(C(NC(=O)OCc2ccccc2)/C(=C/[C@@H](C)C(=O)NCc2cc(C)n(C)n2)c2cccnc2)cc1 (stereo partly drawn) | -4% | 1% | 3% | i | -3% | -3%
COc1ccc(Cn2c3nc4ccccc4nc3c3c(=O)n(Cc4ccco4)c(C)nc32)cc1 | 2% | 2% | -28% | i | ? | ?
O=S(=O)(NCCO)c1cccc2cccnc12 | -1% | 2% | 12% | i | 0% | -1%
COc1cccc(Cn2c(=O)c(-c3cc(F)cc(F)c3)nc3cncnc32)c1 | -1% | -1% | 3% | i | -9% | 13µM*
Cc1noc(C)c1COC(=O)CCN1c2ccccc2Sc2ccccc21 | -1% | 1% | -14% | i | 0% | 20µM*
COc1cccc(CCc2ccccc2OCC[C@@H]2C[C@@H](O)CN2C)c1 | -2% | 0% | 20µM* | / | / | /
COC(=O)C1=C(C)NC(C)=C([N+](=O)[O-])[C@H]1c1ccccc1C(F)(F)F | -4% | -2% | -5%[25.6 µM] | i | 2% | 32µM*
COc1ccc(S(=O)(=O)N(C(C)=O)c2ccc3oc(=O)sc3c2)cc1 | -1% | -1% | 5µM* | i | -10% | -1%
CCCC[C@@H]1C[C@H]1C(NC(=O)c1cccs1)c1ccc(Cl)cc1 (stereo partly drawn) | -3% | 0% | / | i | -6% | -11%
O=C1C2C3C=CC(C3)C2C(=O)N1c1ccccc1 (stereo not drawn) | -1% | 0% | -8% | i | -1% | 1%
FC(F)(F)c1ccccc1-c1nccc(NCc2cccs2)n1 | -2% | -2% | -13% | i | -8% | 1%
C=CC(C1=CC(=O)C(OC)=CC1=O)c1ccc(O)cc1 (stereo not drawn) | 0%[3.08 µM] | 0% | 25µM* | / | / | /
COc1cc([C@@H]2c3cc4c(cc3[C@@H](O[C@@H]3O[C@H]5CO[C@@H](C)O[C@@H]5[C@@H](O)[C@H]3O)[C@@H]3COC(=O)[C@@H]23)OCO4)cc(OC)c1O | -3% | -6% | -30%[25.6 µM] | i | 5% | -65%
COc1ccc(C2c3c(oc4ccccc4c3=O)C(=O)N2c2ccccn2)cc1OC (stereo not drawn) | -1% | 0% | 11% | i | 2% | -7%
COc1ccc(C2C(C#N)=C(N)Oc3cc(O)ccc32)cc1OC (stereo not drawn) | 3% | 0% | 10µM* | i | 1% | 143%
COc1ccccc1CN1CCC2(CC1)CCN(C(=O)c1cccc(F)c1)CC2 | -2% | 0% | 8% | i | 5% | 16%
COC1=Cc2c(ccc3ccc(=O)oc23)OC1(C)C | -1% | 0% | 32µM* | i | -4% | -2%
COc1ccccc1-c1nc(Nc2ccncc2)c2ccccc2n1 | -7% | -2% | ? | i | -10% | 60%
CCOc1ccc(N2Cc3ccccc3C2)cc1 | 1% | 1% | -9% | i | -2% | 16µM*
COC(=O)C1=C(C)NC(C)=C([N+](=O)[O-])[C@@H]1c1ccccc1C(F)(F)F | 1% | 0% | -3%[25.6 µM] | i | 2% | 32µM*
O=C1CCN2C=Nc3cccc4ccc1c2c34 | 16µM* | 0% | -8% | i | 119% | i
SMILES | BRCT PPI green | BRCT PPI red | 15-hLO inh | TsaE inh | Pol III holo inh | Tau filament bind
COC(=O)c1ccc2c(c1)SC1=C(CCCC1=O)N2 | -5% | -27% | 16µM* | i | -2% | 16µM*
O=c1cc(-c2ccccc2)oc2ccccc12 | 2% | -3% | -25% | i | -4% | -20%
COC(=O)C1=C(C)N=c2s/c(=C/c3cccs3)c(=O)n2C1c1cccs1 (stereo not drawn) | 1% | -1% | 5% | i | 1% | 1µM*
COC(=O)c1ccc(C(=O)Nc2ccc(N)cc2N)cc1 | 25% | 2% | -23% | i | 3% | 13µM*
O=S(=O)(O)c1ccc(N=Nc2ccccc2)cc1 | 0%[15.4 µM] | 0%[15.4 µM] | 6%[11.4 µM] | i | -6%[11.4 µM] | 3%[11.4 µM]
N#CC1=C(N)SC(N)=C(C#N)C1CCC1CCCCC1 | 90% | -1% | 16µM* | i | 7% | 95%
COc1ccc(Nc2cc(C(=O)NCCCN3CCN(C)CC3)c3ccccc3n2)c(OC)c1 | -1% | 0% | -16% | i | -4% | 13µM*
O=C(O)c1cc(S(=O)(=O)Nc2cccc(Cl)c2)ccc1O | 1% | 1% | -6% | / | / | /
COc1ccc(/C=C/C(=O)c2ccc(O)cc2O)cc1 | -9% | -5% | 20µM* | / | / | /
CCCn1c(C)nc2c(NCC(C)(C)CN(C)C)nc(C)nc21 | -1% | 0% | 1% | i | -6% | 12%
COc1cccc(Cn2c(=O)c(C)nc3cnc(OCc4ccccc4)nc32)c1 | 0% | 0% | -5% | i | -10% | 32µM*
C/C(=C\c1ccccc1)CN1CCN(c2ccccc2)CC1 | -1% | -1% | 16µM* | i | 1% | -20%
CC(NC(=O)c1cc(-c2ccc(O)cc2)on1)c1ccccc1 (stereo not drawn) | 0% | -1% | -10% | i | -7% | -18%
Cc1ccc(C2NC(=O)c3c(sc4c3CCN(C)C4)N2)o1 (stereo not drawn) | 8% | -3% | 3.2µM* | i | -7% | i
N/C(CSc1nc(-c2ccccc2)c(-c2ccccc2)o1)=N\O | 2% | 0% | 13µM* | i | 1% | 0%
